Measured values as given in PubChem BioAssay (NCI).
Compounds without any hit were thinned out: in the full panel of roughly 83,000, 20% have a hit.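 48-hour exposure, single concentration, 96-well plates; percent growth endpoint where 0 means no net growth. Active: below 10.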 Calls of active or inactive are those of the source.

Tests used:
Experiment in all cases: NCI-60 one-dose screen, 48 h (100 = growth as untreated, 0 = no growth, -100 = all killed)
[1] = tested on: HCT-15 colon; conditions: 10 µM unless noted
[2] = tested on: HT29 colon; conditions: 10 µM unless noted
[3] = tested on: SNB-75 CNS; conditions: 10 µM unless noted
[4] = tested on: SNB-19 CNS; conditions: 10 µM unless noted
[5] = tested on: U251 CNS; conditions: 10 µM unless noted
[6] = tested on: PC-3 prostate; conditions: 10 µM unless noted
[7] = tested on: SK-MEL-5 melanoma; conditions: 10 µM unless noted
[8] = tested on: UACC-62 melanoma; conditions: 10 µM unless noted
[9] = tested on: LOX IMVI melanoma; conditions: 10 µM unless noted
[10] = tested on: SK-MEL-28 melanoma; conditions: 10 µM unless noted
[11] = tested on: SK-MEL-2 melanoma; conditions: 10 µM unless noted
[12] = tested on: EKVX NSCLC; conditions: 10 µM unless noted
[13] = tested on: SN12C renal; conditions: 10 µM unless noted
[14] = tested on: UO-31 renal; conditions: 10 µM unless noted
[15] = tested on: ACHN renal; conditions: 10 µM unless noted
[16] = tested on: CAKI-1 renal; conditions: 10 µM
[17] = tested on: A498 renal; conditions: 10 µM unless noted
[18] = tested on: CCRF-CEM leukemia; conditions: 10 µM unless noted
[19] = tested on: MOLT-4 leukemia; conditions: 10 µM unless noted

Measured: growth

CO[C@H]1/C=C/C=C/C=C/C[C@H](OC(=O)[C@@H](C)NC(=O)C2CCCCC2)[C@H](C)[C@@H](O)/C(C)=C\CCC2=CC(=O)C=C(NC(=O)C1)C2=O
active: [1] 6.39% | [2] -28.8% | [3] -20.2% | [4] 2.4% | [5] -19.6% | [6] -2.95% | [7] -57% | [8] 2.09% | [9] -38.8% | [10] -3.36% | [11] -42.7% | [12] -17% | [13] -10% | [14] 5.46% | [15] -34.8% | [17] -2.6% | [18] -0.0954% | [19] -10.4%
inactive: [16] 16.3%

CCN1CCN(Cc2ccc(NC(=O)Nc3cccc(-n4ccc5c(NC(=O)c6ccccc6)nccc54)c3)cc2C(F)(F)F)CC1
inactive: [1] 77% | [2] 75.1% | [3] 80.2% | [4] 89.8% | [5] 76.3% | [6] 66.4% | [7] 43.1% | [8] 68% | [9] 85% | [10] 82.8% | [11] 90.6% | [12] 89.8% | [13] 95.7% | [14] 72.3% | [15] 96% | [16] 81% | [17] 90% | [18] 78.7% | [19] 112%

Nc1nccc2c1ccn2-c1cccc(NC(=O)c2ccc(N3CCOCC3)c(C(F)(F)F)c2)c1
active: [1] 9.8% | [2] -47.2% | [5] 8.89% | [7] -43.7% | [9] 5.35% | [11] -6.68% | [14] 7.5% | [16] -0.708% | [17] -12.9% | [18] 7.34% | [19] 9.73%
inactive: [3] 23.8% | [4] 31.9% | [6] 18% | [8] 13.8% | [10] 47.3% | [12] 44.4% | [13] 25.6% | [15] 13.3%

O=C(Nc1ccc(-n2cc(-c3ccncc3)c(-c3ccc(O)c(Cl)c3)n2)cc1)Nc1cc(C(F)(F)F)cc(C(F)(F)F)c1
inactive: [1] 61.1% | [2] 97.2% | [3] 72.2% | [4] 47.6% | [5] 37.7% | [6] 50.4% | [7] 54% | [8] 64.1% | [9] 51.4% | [10] 76.8% | [11] 77.6% | [12] 44.6% | [13] 61.6% | [14] 59.6% | [15] 65.5% | [16] 46.6% | [17] 65.9% | [18] 55.8% | [19] 64.3%

O=C1/C(=C/c2cccc3cnccc23)Cc2cc(F)ccc21
inactive: [1] 87.1% | [2] 94.6% | [3] 107% | [4] 102% | [5] 95.8% | [6] 79.2% | [7] 89.9% | [8] 86.3% | [9] 93% | [10] 109% | [11] 94.6% | [12] 91.2% | [13] 94.6% | [14] 70.4% | [15] 95.7% | [16] 84.5% | [17] 97.2% | [18] 110% | [19] 82.1%

O=C(Nc1cccc(-n2ccc3c(NC(=O)c4ccccc4)nccc32)c1)c1cc(N2CCOCC2)cc(C(F)(F)F)c1
active: [1] 3.17% | [2] -22.6% | [5] 4.89% | [7] -74.7% | [9] 9.47% | [11] -4.8% | [14] 9.78% | [15] 6% | [17] 6.2% | [19] 0.605%
inactive: [3] 39.2% | [4] 26.3% | [6] 27.9% | [8] 17.5% | [10] 38% | [12] 36.8% | [13] 18.8% | [16] 23.5% | [18] 13.5%

O=C(Nc1cccc(-n2ccc3c(NC(=O)c4ccccc4)ncnc32)c1)Nc1ccc(Cl)c(C(F)(F)F)c1
active: [11] -8.08%
inactive: [1] 34.1% | [2] 26.6% | [3] 44.4% | [4] 46.5% | [5] 31.7% | [6] 22.7% | [7] 19% | [8] 39.5% | [9] 24.7% | [10] 49.4% | [12] 32.1% | [13] 40.9% | [14] 43.5% | [15] 25.5% | [16] 18.1% | [17] 42.9% | [18] 16.4% | [19] 15.8%

O=C(Nc1cccc(-n2ccc3c(NC(=O)c4ccccc4)nccc32)c1)c1cccc(C(F)(F)F)c1
active: [1] 9.77% | [2] -13.2% | [5] 7.1% | [7] -45.4% | [9] 8.39% | [16] 9.21% | [17] 7.75% | [18] 8.28%
inactive: [3] 44.6% | [4] 28.5% | [6] 33.2% | [8] 29.6% | [10] 40.9% | [11] 18.8% | [12] 43.4% | [13] 25% | [14] 22.4% | [15] 24.7% | [19] 13.1%

O=[N+]([O-])c1cccc(C2c3ccccc3Oc3ccccc32)c1
inactive: [1] 71.1% | [2] 85.1% | [3] 94.4% | [4] 97.1% | [5] 94.7% | [6] 84.2% | [7] 99.4% | [8] 86.1% | [9] 85.8% | [10] 107% | [11] 107% | [12] 93.9% | [13] 99.9% | [14] 70.7% | [15] 89.1% | [16] 72.4% | [17] 94.1% | [18] 88.6% | [19] 79.6%

CN1CCN(CC(=O)N(C)c2ccc(N=C(c3ccccc3)c3c(O)[nH]c4ccc(C#N)cc34)cc2)CC1
active: [3] 3.45% | [19] 8.12%
inactive: [1] 64.7% | [2] 10.7% | [4] 61.1% | [5] 35.8% | [6] 36.4% | [7] 25.8% | [8] 68.1% | [9] 13.2% | [10] 53% | [11] 16.4% | [12] 63.4% | [13] 26.4% | [14] 23.9% | [15] 48.4% | [16] 20.2% | [17] 27% | [18] 15.8%

CN(C)c1ccc(/C=c2\s/c(=C\C(=O)C(C)(C)C)[nH]c2=O)cc1
inactive: [1] 95.5% | [2] 91% | [3] 94.3% | [4] 97.5% | [5] 94.1% | [6] 85.2% | [7] 101% | [8] 95.3% | [9] 87.1% | [10] 104% | [11] 102% | [12] 93.9% | [13] 99% | [14] 92.5% | [15] 100% | [16] 97.8% | [17] 105% | [18] 101% | [19] 133%

OC[C@@H](O)C(O[C@@H]1O[C@H](CO)[C@H](O)[C@H](O)[C@H]1O)[C@H](O)[C@@H](O)CO (some centres undefined)
inactive: [1] 98.2% | [2] 103% | [3] 98.6% | [4] 107% | [5] 97.6% | [6] 86.6% | [7] 106% | [8] 99.1% | [9] 98.8% | [10] 110% | [11] 106% | [12] 95.4% | [13] 101% | [14] 75.5% | [15] 94.4% | [16] 92.9% | [17] 111% | [18] 106% | [19] 106%

O=C1c2ccccc2OC=C(c2ccccc2)N1CCCCN1CCCCC1
inactive: [1] 86.2% | [2] 13.6% | [3] 76.1% | [4] 50.7% | [5] 30.3% | [6] 23.3% | [7] 84.5% | [8] 69.1% | [9] 54.5% | [10] 87.3% | [11] 69% | [12] 39.5% | [13] 20.4% | [14] 85.8% | [15] 104% | [16] 101% | [17] 87.1% | [18] 43.9% | [19] 60.6%

O=[N+]([O-])c1ccccc1NC1c2ccccc2Oc2ccccc21
inactive: [1] 37% | [2] 11% | [3] 69.5% | [4] 68.7% | [5] 40.9% | [6] 56.1% | [7] 46% | [8] 48.7% | [9] 65.1% | [10] 69.3% | [11] 57% | [12] 78.2% | [13] 92.9% | [14] 60.8% | [15] 71.2% | [16] 45.6% | [17] 10.7% | [18] 42.9% | [19] 13.8%

Nc1ncnc2c1ncn2C1OC(COC(c2ccccc2)(c2ccccc2)c2ccccc2)C(O)C1O (centres undefined)
inactive: [1] 98.2% | [2] 82.8% | [3] 76.2% | [4] 96.5% | [5] 99.5% | [6] 88.7% | [7] 92.3% | [8] 95.6% | [9] 91.4% | [10] 96.2% | [11] 87.7% | [12] 91.6% | [13] 93.7% | [14] 80.5% | [15] 47.9% | [16] 57.7% | [17] 103% | [18] 46.1% | [19] 78.8%

NCC(=O)NS(=O)(=O)OC[C@H]1O[C@@H](n2cnc3c(N)ncnc32)[C@H](O)[C@@H]1O
active: [2] 6% | [3] -6.72% | [4] -6.06% | [5] -39.3% | [6] 9.66% | [7] -0.341% | [9] -45.6% | [10] 8.36% | [11] -34.4% | [13] 1.03% | [14] 6.08% | [16] 5.11% | [17] -58.8% | [19] 1.15%
inactive: [1] 11.4% | [8] 30.7% | [12] 44.1% | [15] 11.8% | [18] 21.7%
